# Assay results taken from the supplement of paper PMC11060735.
# Where a name gives a salt, the structure may show the parent alone. ± gives the standard deviation of the averaged measurements. Over roughly 1,800 compounds, “GFP- (p16Ink4a-) cell count relative to negative-control wells” has its median near 0.99; the lowest 2% begin near 0.5. Shown is part of a subset that was picked to be rich in the lowest values.
# Tested on: mouse p16Ink4a+/- lung fibroblasts (INKBRITE, bleomycin-injured)
# Experiment: GFP- (p16Ink4a-) cell count relative to negative-control wells (fold of vehicle); higher = more p16Ink4a- cells surviving
# Conditions: 1 µM; 3 days
row,SMILES,GFP-
1,Clc1ccc(C(Cn2ccnc2)OCc2ccsc2Cl)c(Cl)c1 (stereo not given) [Tioconazole],0.993
2,O=C(O)C1=CO[C@@H](O[C@@H]2O[C@H](CO)[C@@H](O)[C@H](O)[C@H]2O)[C@@H]2C(CO)=CC[C@H]12 [Geniposidic acid],1.05
3,O=C(c1ccc(F)cc1)C1CCN(CCn2c(=O)[nH]c3ccccc3c2=O)CC1 [Ketanserin Tartrate],0.924
4,CC(C)(C)Cn1c(N)nc2ccc(-c3[nH]c(C(C)(C)C)nc3-c3ccc(F)cc3)nc21,0.974
5,Cc1nc(O)c2cc(CN(C)c3ccc(C(=O)N[C@@H](CCC(=O)O)C(=O)O)s3)ccc2n1 [Raltitrexed],1.01
6,CC(=O)O[C@]1(C(C)=O)CC[C@H]2[C@@H]3C=C(Cl)C4=CC(=O)[C@@H]5C[C@@H]5[C@]4(C)[C@H]3CC[C@@]21C [Cyproterone Acetate],1.14
7,Nc1nc(N)c(N=O)c(OCC2CCCCC2)n1,1.07
8,CC(C)C[C@H](NC(=O)[C@H](CCc1ccccc1)NC(=O)CN1CCOCC1)C(=O)N[C@@H](Cc1ccccc1)C(=O)N[C@@H](CC(C)C)C(=O)[C@@]1(C)CO1 [Carfilzomib],0.433
9,C/C(=N\NC(=S)N1CCC1)c1ccccn1,0.4
10,COc1ccc(C(C)=O)c(O)c1 [Paeonol],1.18
11,CC1(C)CCC2=C(O1)c1ccccc1C(=O)C2=O [beta-Lapachone],1.08
12,O=C1c2c(O)ccc(O)c2C(=O)c2c(NCCNCCO)ccc(NCCNCCO)c21 [Mitoxantrone],0.503
13,CC(=O)/N=c1/sc(S(N)(=O)=O)nn1C [Methazolamide],1.16
14,CC1(C)O[C@@H]2C[C@H]3[C@@H]4CCC5=CC(=O)CC[C@]5(C)[C@@]4(F)[C@@H](O)C[C@]3(C)[C@]2(C(=O)CCl)O1 [Halcinonide],1.02
15,CCOC(=O)[C@H](CCc1ccccc1)N[C@@H](C)C(=O)N1CCC[C@H]1C(=O)O [Enalapril],1
16,O=C(NOCC(O)CO)c1cc(Br)c(F)c(F)c1Nc1ccc(I)cc1F (stereo not given),0.818
17,CC(C(=O)O)c1ccc2c(c1)CC(=O)c1ccccc1S2 (stereo not given) [Zaltoprofen],1.01
18,N[C@H]1C[C@@H]1c1ccc(-c2cccc(O)c2)cc1,1.01 ± 0.044
19,Cc1[nH]c2ccccc2c1CCNC(=O)c1cccs1 [N-[2-(2-methyl-1H-indol-3-yl)ethyl]thiophene-2-carboxamide],1.11
20,COc1cccc2c1C(=O)c1c(O)c3c(c(O)c1C2=O)C[C@@](O)(C(=O)CO)C[C@@H]3O[C@H]1C[C@H](N)[C@H](O)[C@H](C)O1 [Doxorubicin],0.72
21,CN(NC(=O)CC(=O)NN(C)C(=S)c1ccccc1)C(=S)c1ccccc1 [Elesclomol],0.277
22,CNC(=O)c1ccccc1Nc1nc(Nc2ccc(N3CCOCC3)cc2OC)ncc1Cl,0.742
23,O=C(NCc1ccccc1)c1csc(Nc2ccncn2)n1 [Thiazovivin],1.04
24,Cc1cnc(Nc2ccc(N3CCN(C)CC3)cc2)nc1Nc1cccc(S(=O)(=O)NC(C)(C)C)c1,0.779 ± 0.037

row,SMILES,GFP-
1,Cn1cc(-c2ccc3ncc(Cc4ccc5ncccc5c4)n3n2)cn1,1.01
2,CC(C)=CCC[C@](C)(O[C@@H]1O[C@H](CO[C@@H]2OC[C@@H](O)[C@H](O)[C@H]2O)[C@@H](O)[C@H](O)[C@H]1O)[C@H]1CC[C@]2(C)[C@@H]1[C@H](O)C[C@@H]1[C@@]3(C)CC[C@H](O[C@@H]4O[C@H](CO)[C@@H](O)[C@H](O)[C@H]4O)C(C)(C)[C@@H]3CC[C@]12C [Gynostemma Extract],1.07
3,C[C@H](CCC(=O)O)[C@H]1CC[C@H]2[C@@H]3C[C@H](O)[C@@H]4C[C@H](O)CC[C@]4(C)[C@H]3CC[C@]12C [Hyodeoxycholic acid (HDCA)],0.901
4,CNC(=O)c1ccc(N2C(=S)N(c3ccc(C#N)c(C(F)(F)F)c3)C(=O)C2(C)C)cc1F [Enzalutamide],1.11
5,CO[C@H]1C(=O)[C@]2(C)[C@@H](OC)C[C@H]3OC[C@@]3(OC(C)=O)[C@H]2[C@H](OC(=O)c2ccccc2)[C@]2(O)C[C@H](OC(=O)[C@H](O)[C@@H](NC(=O)OC(C)(C)C)c3ccccc3)C(C)=C1C2(C)C [Cabazitaxel],0.558
6,Cn1cc(-c2ccc3nnc(Sc4ccc5ncccc5c4)n3n2)cn1,0.95
7,Cc1cc(C)c(/C=C2\C(=O)Nc3ccccc32)[nH]1 [Semaxanib],0.862
8,"C=C1/C(=C\C=C2/CCC[C@]3(C)[C@@H]([C@H](C)CCCC(C)(C)O)CC[C@@H]23)C[C@@H](O)C[C@@H]1O [Calcitriol, DN-101]",1.39
9,CCCCc1ncc(/C=C(\Cc2cccs2)C(=O)O)n1Cc1ccc(C(=O)O)cc1 [Eprosartan],0.961
10,COc1ccc(C[C@H](NC(=O)[C@H](C)NC(=O)CN2CCOCC2)C(=O)N[C@@H](Cc2ccccc2)C(=O)[C@]2(C)CO2)cc1,0.791
11,Cc1ccc(S(=O)(=O)c2ccc([N+](=O)[O-])o2)cc1,0.415
12,O=C(O)c1ccccc1 [Benzoic Acid],1.05
13,Cc1nc(NC(=O)N2CCC[C@H]2C(N)=O)sc1-c1ccnc(C(C)(C)C(F)(F)F)c1,0.875
14,CCOC(=O)C1=C(C)N=C(C)/C(=C(/O)OCC)C1c1ccccc1/C=C/C(=O)OC(C)(C)C (stereo not given) [Lacidipine],1.08
15,COC(=O)[C@H](Cc1ccccc1)NC(=O)[C@@H](N)CC(=O)O [Aspartame],0.966
16,CN1CC[C@@H](c2c(O)cc(O)c3c(=O)cc(-c4ccccc4Cl)oc23)[C@@H]1CO,0.807
17,C[C@@]1(C(=O)Nc2ccc(F)nc2)CCCN1c1nc(Nc2cc(C3CC3)[nH]n2)c2cccn2n1,0.776
18,CN1CCN(c2c(F)cc3c(=O)c(C(=O)O)cn4c3c2OCN4C)CC1 [Marbofloxacin],1.07
19,CCC(=O)N1CCN(c2ccc(-n3c(=O)ccc4cnc5ccc(-c6cnc7ccccc7c6)cc5c43)cc2C(F)(F)F)CC1 [Torin 1],0.571
20,OC[C@@H](O)CN1CCN(c2ccccc2)CC1 [Levodropropizine],1.05
21,O=C1NC(=O)/C(=C/c2cccc(C(F)(F)F)c2)S1,0.979 ± 0.056
22,CC(C)c1nc(CN(C)C(=O)N[C@@H](CCN2CCOCC2)C(=O)N[C@H](CC[C@H](Cc2ccccc2)NC(=O)OCc2cncs2)Cc2ccccc2)cs1 [Cobicistat],1.04
23,Cn1cc(-c2cnn3c(N)c(Br)c([C@@H]4CCCNC4)nc23)cn1,0.988
24,COc1ccc(CCc2nc3cc(-c4c(C)noc4C)ccc3n2C[C@H](C)N2CCOCC2)cc1Cl,0.854 ± 0.4

row,SMILES,GFP-
1,Cn1cnc(N)c2ncnc1-2 [3-Methyladenine],0.988
2,O=C1C(Cl)=C(N2CCOCC2)C(=O)N1c1ccc(Cl)c(Cl)c1,1.05
3,CCN1CCN(Cc2ccc(Nc3ncc(F)c(-c4cc(F)c5nc(C)n(C(C)C)c5c4)n3)nc2)CC1,0.983
4,Cc1ccc([N+](=O)[O-])cc1S(=O)(=O)N(C)/N=C/c1cnc2ccc(Br)cn12,0.385
5,CCOC(=O)[C@H]1O[C@@H]1C(=O)N[C@@H](CC(C)C)C(=O)NCCC(C)C [Aloxistatin],0.833
6,CC(=O)SCC(Cc1ccccc1)C(=O)NCC(=O)OCc1ccccc1 (stereo not given) [Racecadotril],0.972
7,O=C(O)CCNC(=O)c1ccccc1 [Betamipron],1.06
8,CCO/C(O)=C1\C(C)=NC(C)=C(C(=O)OC)C1c1cccc([N+](=O)[O-])c1 (stereo not given) [Nitrendipine],1.18
9,Clc1ccc(Nc2nnc(Cc3ccncc3)c3ccccc23)cc1 [Vatalanib],0.918
10,CC(C(=O)O)c1ccc2c(c1)Cc1cccnc1O2 (stereo not given) [Pranoprofen],1.17
11,COC(=O)Nc1nc2cc(C(=O)c3ccc(F)cc3)ccc2[nH]1 [Flubendazole],0.933
12,Nc1cc(C(F)(F)F)c(-c2cc(N3CCOCC3)nc(N3CCOCC3)n2)cn1 [Buparlisib],0.719
13,Cc1ccc(Cl)cc1N(CC(=O)Nc1c(F)cccc1F)S(C)(=O)=O,1.06
14,NC(=O)N1CCC(CC(=O)N2CCC([C@H]3c4ncc(Br)cc4CCc4cc(Cl)cc(Br)c43)CC2)CC1 [Lonafarnib],0.808
15,Cc1ccc(F)c(NC(=O)Nc2ccc(-c3cccc4[nH]nc(N)c34)cc2)c1 [Linifanib],0.965
16,COc1nc(C)cnc1NS(=O)(=O)c1cccnc1-c1ccc(-c2nnco2)cc1 [Zibotentan],1.19
17,CCOc1ccc2ccccc2c1C(=O)N[C@@H]1C(=O)N2[C@@H]1SC(C)(C)[C@@H]2C(=O)O [Nafcillin Sodium],0.94
18,NCC(=O)Nc1ccc(-n2nc(C(F)(F)F)cc2-c2ccc3c(ccc4ccccc43)c2)cc1,1.1
19,COC(=O)[C@]12CCC(C)(C)C[C@@H]1[C@@H]1C(=O)C=C3[C@]4(C)C=C(C#N)C(=O)C(C)(C)[C@@H]4CC[C@@]3(C)[C@]1(C)CC2 [Bardoxolone Methyl],0.406
20,Cc1ccccc1N1C(=O)c2cc(S(N)(=O)=O)c(Cl)cc2NC1C (stereo not given) [Metolazone],0.905
21,COc1cccc2c1C(=O)c1c(O)c3c(c(O)c1C2=O)C[C@@](O)(C(C)=O)C[C@@H]3O[C@H]1C[C@H](N)[C@H](O)[C@H](C)O1 [Daunorubicin],0.754
22,NS(=O)(=O)c1ccc(NC(=O)Nc2ccc(F)cc2)cc1,1.06
